# Source: PubChem BioAssay (National Center for Advancing Translational Sciences (NCATS))
# FLuc inh – blocks purified firefly luciferase enzyme activity | 2.5% of 76,000 active | Potency, µM (top dose mostly 115 µM), hits mostly inhibitors | purified P. pyralis luciferase, luminescence, biochemical; further: nearly all actives have a fitted effect of over 65% in size
# Target sequence (P08659 whole entry, looked up): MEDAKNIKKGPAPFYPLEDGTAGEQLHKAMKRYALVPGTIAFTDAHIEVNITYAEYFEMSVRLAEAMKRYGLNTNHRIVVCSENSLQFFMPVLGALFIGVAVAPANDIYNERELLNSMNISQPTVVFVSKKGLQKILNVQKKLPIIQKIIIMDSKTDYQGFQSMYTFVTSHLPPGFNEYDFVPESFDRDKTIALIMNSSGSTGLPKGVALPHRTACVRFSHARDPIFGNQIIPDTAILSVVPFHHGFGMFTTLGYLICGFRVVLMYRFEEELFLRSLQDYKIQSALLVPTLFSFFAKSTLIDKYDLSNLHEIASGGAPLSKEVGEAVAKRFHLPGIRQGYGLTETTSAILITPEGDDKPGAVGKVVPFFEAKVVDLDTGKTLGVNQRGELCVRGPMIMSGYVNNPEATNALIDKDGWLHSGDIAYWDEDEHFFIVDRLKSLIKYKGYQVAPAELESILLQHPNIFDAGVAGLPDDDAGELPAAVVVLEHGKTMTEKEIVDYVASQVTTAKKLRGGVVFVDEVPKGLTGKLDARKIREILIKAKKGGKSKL
#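 Luminescence read by CCD imaging after purified firefly luciferase (10nM final) was added to substrate buffer holding 10uM D-luciferin and 10uM ATP, pH 7.5, pre-dosed with compound.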
# HEK cytotox – HEK 293 cell cytotoxicity | HEK 293 viability, ATP luminescence (CellTiter-Glo), 48-72 h | Potency, µM (top dose mostly 115 µM), usual class: inhibitors | 6.6% of 94,000 active; further: nearly all actives have a fitted effect of over 60% in size
#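 CellTiter-Glo luminescence (cellular ATP) was read after 48 or 72 hr of compound exposure at 37 degree Celsius. Cells were HEK 293 plated at 250 cells/well.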
# 3T3 cytotox – cytotoxic compounds in NIH 3T3 cells; Potency, µM (doses to about 96.7 µM), actives largely listed as inhibitors; 4.3% of 94,000 active; NIH 3T3 viability, CellTiter-Glo ATP luminescence, 48-72 h; further: nearly all actives have a fitted effect of over 55% in size
#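 Cells were seeded at 400 per well, treated with pin-transferred compound, and kept 48 or 72 hr at 37 °C before CellTiter-Glo addition and luminescence imaging of cellular ATP.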
# hNpr1 antagonist – antagonists of human natriuretic peptide receptor Npr1; P16066; HEK293 hNpr1 GloSensor cGMP, ANP-stimulated luminescence; Potency, µM (top dose mostly 46.3 µM), usual class: inhibitors; 1.6% of 76,000 active; calls by dose curve; further: nearly all actives have a fitted effect of over 60% in size
#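 HEK293 cells stably expressing human Npr1 and cGMP GloSensor pGS-40F, loaded 2 h with 2% GloSensor reagent, given compound 30 min at room temperature. Luminescence read before and 20 min after 0.1 nM hNppA.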
# A number is an active result; i = inactive; ? = inconclusive; nt = not tested or not shown; ! = not confirmed by another sample. Sampled rows, rich in hits. Any-hit rate of the full collection: about 11%. Unless noted, the call rests on the fitted dose curve; in most records, active means well fitted curve in the direction sought with a large enough effect; inconclusive means small, poorly fitted or top-dose-only effect, or another doubt; inactive means no such curve, though single readings can be large; an effect the other way counts as inactive or inconclusive.
SMILES,FLuc inh,HEK cytotox,3T3 cytotox,hNpr1 antagonist
CC1(C)[C@H](Cc2cc(CC3CCCCC3)on2)C[C@@H]1NS(C)(=O)=O,i,71µM,?,i
O=C(CN1C(=O)NC(c2ccc(Cl)cc2)C2=C1COC2=O)Nc1ccccc1 (stereo not given),i,?,?,i
CC(=O)NC1(C)CCCN(Cc2cccc(-c3ccccc3)c2)C1 (stereo not given),i,?,?,i
O=C(Nc1cccc(C(F)(F)F)c1)N[C@H]1CO[C@H]2[C@@H]1OC[C@@H]2Nc1nccc(-c2ccc(-c3ccccc3)cc2)n1,i,35.5µM,31.6µM,i
OC1CN(Cc2ccccc2)CCN(c2nc(-c3ccccc3)no2)C1 (stereo not given),40µM,?,i,?
CCC(CC)C(=O)N1CCC(=O)N(CCOC)C[C@H]2COc3ccccc3[C@H]21,nt,?,i,nt
Cc1ncccc1Oc1ncnc(N2CCCCC(N)C2)c1C (stereo not given),i,i,i,i
CC(NC(=O)NC1CCN(Cc2ccc(-c3ccsc3)cc2)C1)c1ccccc1 (stereo not given),nt,i,i,nt
CC(=O)N1CCn2c(nnc2C2CCCN2Cc2cnn(C(C)C)c2)C1 (stereo not given),nt,i,i,nt
N#Cc1cccc(CN2CCc3ncc(C(=O)NCCOc4ccccc4)n3CC2)c1,i,28.2µM,28.2µM,?
COc1ccc(-c2ccnc(N[C@H]3CO[C@H]4[C@@H]3OC[C@@H]4NS(=O)(=O)c3ccc4ccccc4c3)n2)cc1,i,22.4µM,?,?
COc1cccc(NC(=O)O[C@@H]2CO[C@H]3[C@@H]2OC[C@@H]3Nc2nccc(-c3cccc(F)c3)n2)c1,i,44.7µM,?,i
COc1ccc(CN2CCC3(CC2)COCCN3C(=O)OCc2ccccc2)cc1O,i,i,?,i
Cc1ncsc1C(=O)N1CCC2(CC1)OC(=O)N(Cc1ccccc1F)C2(C)c1ccccc1 (stereo not given),i,i,10µM,i
CC(C)CCNC(=O)N1CCC(OC2CCN(Cc3ccccc3)CC2)CC1,i,i,i,i
Cc1ccc([S+](=O)([O-])N2CCCC2C(=O)N2CCC(N3CCOCC3=O)CC2)cc1 (stereo not given),nt,i,i,nt
COc1ccc(CNC(=O)C2CCN(C(=O)C3CN(c4ccc(OC)cc4)C(=O)N3)C2)cc1 (stereo not given),i,i,?,i
COc1ccc(CN2CCOc3nc(-c4cccc(C#N)c4)ncc3C2=O)cc1,i,100µM,?,i
C[C@@H]1C(=O)O[C@H]2[C@H]1CC[C@@]1(C)Cc3sc(NC(=O)COc4ccccc4)nc3[C@@H](C)[C@H]21,i,?,i,i
CCc1ccc(N2CC(c3noc(-c4ccccc4)n3)CC2=O)cc1 (stereo not given),i,79µM,?,i
Cc1noc(C)c1[S+](=O)([O-])N1CCCC2(CC(c3cccc(C(F)(F)F)c3)=NO2)C1 (stereo not given),i,35µM,i,i
c1ccc(CN2CCNc3cnc(Nc4ccc(N5CCOCC5)cc4)cc3C2)cc1,?,70.8µM,39.8µM,?
COc1ccc(Cc2nnc3ccc(C(=O)NCCc4ccc(Cl)cc4)cn23)cc1,nt,89µM,?,nt
COc1ccc(-c2ccc3ncc(Nc4ccccc4)n3n2)cc1OC,i,35.5µM,20µM,i
O=c1[nH]c(C2CCCN(Cc3ccc(Cl)cc3)C2)nc2ccc(F)cc12 (stereo not given),i,?,i,?
SMILES,FLuc inh,HEK cytotox,3T3 cytotox,hNpr1 antagonist
N#Cc1ccc(CN2CCC3(C2)C(=O)N(c2ccccc2)c2ccccc23)cc1 (stereo not given),nt,15.8µM,?,nt
COc1ccccc1-c1[nH]nc2ncc(C(=O)NCCc3ccccn3)nc12,i,63µM,?,i
CNC(=O)CCn1ncc2cc(OCc3ccccc3-c3cc(F)ccc3OC(C)C)ccc21,i,?,?,i
NCc1ccc(-c2cccc(O)c2)cc1,nt,89µM,89µM,nt
CCOCC(=O)N1CCCN(S(C)(=O)=O)c2ccccc21,i,i,i,i
Cc1nc2c(OCC(=O)c3ccccc3)cccn2c(=O)c1-c1cc(C)n(-c2ccccc2)n1,40µM,?,i,i
COc1ccc(C(=O)N2CCC3(CC2)OC(=O)N(Cc2ccccc2F)C3(C)c2ccccc2)cc1 (stereo not given),i,45µM,35µM,i
C[S+](=O)([O-])c1ccc(-c2nnc3ccc(C(=O)NC4CCCCC4)cn23)cc1,nt,i,i,nt
COc1ccc(C(=O)NC2CCN(C(=O)c3ccccc3-c3ccc(OC)nn3)CC2)cc1,nt,i,i,nt
COc1ccc2[nH]c(C[C@@H]3C[C@@H](C(C)C)[C@H](CNC(C)=O)C=C3C)nc2n1,i,71µM,?,i
OCC1CN(C2CCC2)CC12CCN(Cc1ccsc1)CC2 (stereo not given),i,89µM,?,i
COc1cccc(C(=O)NC2CCN(c3nccc(Nc4ccccc4Cl)n3)CC2)c1,nt,?,35µM,nt
Cc1ccc(C(=O)N2CCC(CCC(=O)NCCc3c[nH]c4ccccc34)CC2)cc1,32µM,?,?,i
Cc1c(-c2ccc(F)cc2)[nH]c2ccc(CNC(=O)[C@@H]3CCCO3)cc12,35µM,50µM,?,i
CNC(=O)N1CCC(C2CCN(C(=O)Cc3ccccc3)C2)CC1 (stereo not given),i,i,i,i
CN1CC(=O)N(C2CCCNCC2)Cc2c(NCc3ccccn3)ncnc21 (stereo not given),nt,i,i,nt
O=C(NCCc1ccccc1)C1Cn2cccc2C(=O)N1Cc1cccnc1 (stereo not given),i,i,i,i
C[C@@H]1C(=O)O[C@H]2[C@H]1CC[C@@]1(C)Cc3sc(NC(=O)CC(C)(C)C)nc3[C@@H](C)[C@H]21,20µM,32µM,?,i
CCC1Oc2ccc(NC(=O)c3ccc(C#N)cc3)cc2CN(Cc2ccccc2F)C1=O (stereo not given),i,45µM,?,i
COC[C@@H]1[C@H](C(=O)NCc2ccc(C)o2)CCCN1C,nt,i,?,nt
O=C1NC2(CCN(CC3CC3)CC2)COc2ccccc21,i,?,?,i
COc1ccc(C(=O)N2CCCN(C)c3ccccc32)c(C)c1,i,45µM,?,i
O=C(NC1CCCC1)N1CCN(C(=O)c2nc3cccnc3n(Cc3ccccc3)c2=O)CC1,nt,i,i,nt
COc1cccc(-c2ccc(C(=O)NCCNC(=O)Cc3ccc(F)cc3)cc2)c1,nt,89µM,?,nt
Cc1noc(-c2cn(C3CCN(C(=O)C4(c5ccccc5)CC4)CC3)nn2)n1,i,i,i,i
SMILES,FLuc inh,HEK cytotox,3T3 cytotox,hNpr1 antagonist
CC(=O)NCc1nnc2n1C(C(=O)NCCc1ccccc1F)CC2 (stereo not given),nt,i,i,nt
COc1ccc(-c2[nH]nc3ncc(-c4ccccc4OC)nc23)c(C)c1,i,89µM,?,i
O=C(Nc1ccccc1)N1CCCC(C(=O)N2CCC(c3nc4ccncc4[nH]3)CC2)C1 (stereo not given),nt,i,i,nt
Cc1cc(C)c(CN2CCC(n3cc(C(C)(C)N)nn3)CC2)c(C)c1,i,?,79.4µM,i
Cc1noc(C)c1[S+](=O)([O-])N1CCCC(C(=O)N2CCC(N3CCOCC3=O)CC2)C1 (stereo not given),nt,i,i,nt
O=C(CCc1c[nH]c2ccccc12)N1CCC[C@H]1c1nc(-c2ccc(F)cc2)n[nH]1,nt,39.8µM,?,nt
O=C(c1cccc(Cl)c1)N1CCC2(C1)C(=O)N(CCc1ccccc1)c1ccccc12 (stereo not given),i,28µM,40µM!,?
CNC(=O)c1cccc(-c2cnc(Nc3cccc(C(F)(F)F)c3)c3c2CCO3)c1,?,63µM,40µM,?
